Bioassay records (PubChem BioAssay)
D1 ag = human D1 receptor agonism; P21728; HEK293 T-REx D1 cells, calcium flux, agonist mode; activation, % at 2 µM; actives 1% (n = 360,000); in the data active means activation above about 30%
Target sequence (P21728 whole entry, looked up): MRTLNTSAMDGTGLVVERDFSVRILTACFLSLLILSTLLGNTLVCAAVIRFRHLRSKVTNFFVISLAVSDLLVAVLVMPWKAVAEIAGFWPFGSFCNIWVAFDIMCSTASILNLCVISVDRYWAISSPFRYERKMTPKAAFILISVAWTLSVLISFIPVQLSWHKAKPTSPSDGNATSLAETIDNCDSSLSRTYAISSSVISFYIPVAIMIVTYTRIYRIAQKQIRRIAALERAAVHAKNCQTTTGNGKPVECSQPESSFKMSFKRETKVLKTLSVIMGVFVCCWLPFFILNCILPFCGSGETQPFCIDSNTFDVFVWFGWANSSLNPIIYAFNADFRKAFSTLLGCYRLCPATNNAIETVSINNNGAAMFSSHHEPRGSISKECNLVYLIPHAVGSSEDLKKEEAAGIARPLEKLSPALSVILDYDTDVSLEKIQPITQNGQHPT
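Inducible HEK293 T-REx D1 cells, force-coupled to calcium signalling, were plated at 4000 cells/well with tetracycline and held overnight at 30 C. After no-wash calcium dye loading, compound-evoked calcium rise over 180 s flagged agonists.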
D3 ag = activates the human D3 dopamine receptor. P35462. D3R DiscoveRx beta-arrestin cells, luminescence, 90 min. max activation, %. actives 0.58% (n = 410,000). AID 652048; in the data active means max activation above about 30%
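Cells at 1500/well, incubated overnight, then treated with pinned compounds (dopamine as control) for 90 min at 37 degrees C. DiscoveRx reagent added for 30 - 60 minutes at room temperature; luminescence read.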
D3 antag = D3 dopamine receptor (human) antagonism. D3R cells, DiscoveRx beta-arrestin luminescence, antagonist mode; hits give low values. max response, negative = inhibition, %. actives 2.5% (n = 360,000); in the data active means max response below about -50%; inconclusive means no clear call, values can overlap the other calls
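Cells plated overnight at 1500 cells/well, then exposed to library compounds with dopamine controls for 90 minutes at 37 degrees C. DiscoveRx reagent added for 30–60 minutes at room temperature; luminescence read, quantitative HTS format.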
D1 PAM = human D1 dopamine receptor positive modulation; P21728; HEK293 TREx D1 cells, calcium flux, dopamine EC20 potentiation; potentiation, % at 10 µM; actives 0.036% (n = 360,000); AID 504651; in the data active means potentiation above about 30%
D1 antag = blocks dopamine activation of the human D1 receptor; P21728; HEK293 TREx D1 cells, calcium flux, dopamine EC80; hits give low values; activity change, negative = inhibition, % at 10 µM; actives 3.2% (n = 360,000); AID 504652; in the data active means activity change below about -30%
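Allosteric or orthosteric antagonism assessed as attenuation of the calcium response to EC80 dopamine, added 180 s after compound, in induced HEK293 Trex D1 cells loaded with no-wash calcium dye.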
Numbers stand for hits; n = inactive; u = inconclusive; x = not tested or not shown. Rows were chosen to be rich in hits. Some 6% of all compounds tested hit in one or more screens of this group.

SMILES	D1 ag	D3 ag	D3 antag	D1 PAM	D1 antag
O=C(Oc1coc(CSc2ncccn2)cc1=O)c1ccco1	n	n	n	n	-33
CCNC(=S)NCCN1CCCCC1	n	n	n	n	n
CCOc1cc(/C=C2\CN(C)C/C(=C\c3ccc(O)c(OCC)c3)C2=O)ccc1O	n	n	-51.8	n	n
CNS(=O)(=O)c1cn(CC(=O)N2CCN(c3ccc(C(C)=O)cc3)CC2)cc1S(=O)(=O)NC	n	n	x	n	n
CCn1nc(-c2ccccc2)c(-c2ccccc2)c(C(=O)Nc2nc(C)c(C(C)=O)s2)c1=O	n	n	x	n	n
COc1ccc(NC(=O)Nc2cc(C)cc(C)c2)cn1	n	n	n	n	n
CCCNc1ncnc2c1c(-c1ccccc1)cn2-c1ccccc1	n	n	x	n	n
CC1(C)CC(N=c2cc(-c3ccccc3)oc3ccc(Cl)cc23)CC(C)(C)N1	67	n	n	n	-69
Cn1cc(-c2cc3n(n2)CCC(=O)N3CC(=O)NCc2ccccc2)c2ccccc21	n	n	x	n	n
COC1[C@@H](O[C@@H]2O[C@H](C)[C@@H](O[C@H]3C[C@@](C)(O)[C@H](OC(=O)CC(C)C)[C@H](C)O3)[C@H](N(C)C)[C@H]2O)[C@@H](CC=O)C[C@@H](C)[C@@H](O)/C=C/C=C/C[C@@H](C)OC(=O)C[C@H]1OC(C)=O (some centres not stated)	x	n	x	x	x
CCc1ccc(NC(=O)c2cc(S(=O)(=O)N3CCCCCC3)ccc2F)cc1	n	n	x	n	n
CC(C)(C)OC(=O)NCCCCCNC(=O)c1[nH]cnc1C(=O)NC1CCN(C(=O)OC(C)(C)C)CC1	n	n	n	n	n
O=C(O)CCCC(=O)Nc1ccc(Cl)cc1	n	n	n	n	-54
CCCCNC(=O)c1cc(-c2ccc(OC)cc2)nc2n[nH]c(-c3cccc([N+](=O)[O-])c3)c12	n	n	x	n	n
O=C(c1ccco1)N1CCN(Cc2cccc3ccccc23)CC1	n	32.1	n	x	n
COc1cc(OC)c(NC(=O)CCCn2nc(C)c3sc4ccccc4c3c2=O)cc1Cl	n	n	x	n	-71
CC(C)c1ccc(NC(=O)COc2ccccn2)cc1	n	n	n	n	-91
N#Cc1c(N)nc2c3c(sc(=N)c2c1N)NC(=O)CC3c1ccccc1 (configuration not stated)	n	n	n	n	-35
O=C(Cn1c(=O)oc2cc(Cl)ccc21)Nc1cccc(C(F)(F)F)c1	n	n	x	n	-47
Cc1cc(CN2CCCC(CO)(Cc3cccc(Cl)c3)C2)n[nH]1 (configuration not stated)	n	n	n	n	n
O=C(CN1CCC(N2CCCCC2)CC1)N1CCCc2ccccc21	n	n	-76	n	n
COc1ccc(C(=O)N(Cc2ccco2)Cc2cccs2)cc1	n	x	x	n	n
O=S(=O)(Nn1c(O)c(C=C2N=c3ccccc3=N2)sc1=S)c1ccccc1	n	n	n	n	n
CN(CCOc1cccc(C(F)(F)F)c1)Cc1ccccc1	n	n	-87.3	n	x
COc1ccc(S(=O)(=O)c2cn(CC(=O)Nc3cc(C)ccc3C)c3ccccc3c2=O)cc1	n	n	x	n	n
SMILES	D1 ag	D3 ag	D3 antag	D1 PAM	D1 antag
COc1ccccc1CNC(=O)c1cc2cc3ccc(Cl)cc3nc2o1	n	n	x	n	n
Cc1ccc(C(=O)Nc2cccc(C(=O)OCc3cc(=O)n4c5c(sc4n3)CCCC5)c2)cc1	n	n	x	n	n
CC(CNC(=O)Cn1ncc2c3ccccc3n(Cc3cccc(Cl)c3)c2c1=O)c1ccccc1 (configuration not stated)	n	n	x	n	n
Oc1ccc2ccccc2c1-c1sc(Nc2ccccc2)n[n+]1-c1ccc(F)cc1	n	n	n	n	n
CCC(CC)C(=O)OCc1cc(=O)n2nc(C3CCCCC3)sc2n1	n	n	x	n	n
CCN1CCN(C(=O)c2ccccc2N(Cc2ccccc2)S(=O)(=O)c2ccc(C)cc2)CC1	n	n	-52	n	n
CCCCSCCCNC(=O)c1ccc2c(c1)N(CC)C(=O)c1ccccc1S2=O (configuration not stated)	n	n	n	n	n
O=C(Nc1ccc(Cl)cc1)N1CCSC1=NCc1ccccc1	n	n	n	n	n
CCn1c(=O)cc(OCC(=O)NCc2ccccc2Cl)c2ccccc21	n	n	x	n	n
O=C1/C(=C/c2ccc(O)c(O)c2)SC(=S)N1Nc1ccccc1	48.0	n	n	n	n
COc1ccc(-c2cc3nc(C4CCN(C(=O)OC(C)(C)C)CC4)c(C(=O)Nc4cc(Cl)cc(Cl)c4)cn3n2)cc1	n	n	x	n	n
COc1ccc(C2C=C(c3ccccc3)Nc3nc(NC(=O)/C=C/c4ccc(Cl)cc4)nn32)cc1 (configuration not stated)	n	n	x	n	-77
CCN(C(=O)c1ccccc1)c1ccc([N+](=O)[O-])cc1	n	n	n	n	n
Oc1ccc(C=NC2CCCCC2)cc1	n	n	n	n	-35.1
O=C(COC(=O)c1ccccc1Cl)Nc1cccnc1Cl	n	n	n	n	n
COc1ccc(N2CCN(S(=O)(=O)c3c(C(=O)N4CCOCC4)c(C)n(C)c3C)CC2)cc1	n	n	n	n	-35.3
Cc1ccc(N2CC(NC(=O)/C=C\c3ccc4c(c3)OCO4)CC2=O)cc1C (configuration not stated)	n	n	x	n	x
CCCCOc1ccccc1Cn1c(=O)oc2ccc(C)cc21	n	n	n	n	n
O=C(Cn1nnc(-c2ccc(Cl)cc2)n1)NC1CC2CCC1C2 (configuration not stated)	n	n	n	n	-33.5
CC1(C)OC(=O)N(c2ccccc2)C12C=Cc1c(ccc3ccccc13)O2 (configuration not stated)	n	n	n	n	n
CCn1c2ccccc2c2cc(CNCCCN3CCOCC3)ccc21	n	n	-100	n	n
Cc1ccc2c(c1)c(=O)c1ccccc1n2CCCC(=O)Nc1ccc(C)c(F)c1	n	n	x	n	-47.5
Cc1ccc(NC(=O)C(C)OC(=O)Cc2c[nH]c3ccccc23)cc1 (configuration not stated)	n	n	n	n	-55.8
COCCNCC#CCOc1ccc(OC)cc1	n	n	n	n	n
CC(=O)N1Cc2cc(C(=O)NCC(F)(F)F)nc(-c3cccc(-c4cc5ccccc5o4)c3)c2[C@@H]1CCO	x	54.6	n	x	x
SMILES	D1 ag	D3 ag	D3 antag	D1 PAM	D1 antag
COc1ccc(C(CCN2CCN(c3ccccc3)CC2)c2c(OC)cc(OC)c3c(-c4ccccc4)cc(=O)oc23)cc1 (configuration not stated)	n	n	-53.2	n	-41.6
COc1cccc(CNC(=O)c2[nH]c3cc(C)ccc3c2Sc2ccccc2)c1	n	n	x	n	n
CCC1(c2ccccc2)NC(=O)N(CC(=O)NNC(=O)CCN2CCN(c3ccccc3)CC2)C1=O (configuration not stated)	n	n	-56.3	n	n
COc1ccc(CNC(=O)CN2C(=O)c3ccccc3C2=O)cc1	n	n	n	n	n
COc1ccc(OCc2cc(C(=O)N(C)CC3CCCCO3)no2)c(Cl)c1 (configuration not stated)	n	n	n	n	n
CC(C)Cc1nc2oc3c(NCC4CCCO4)ncnc3c2c2c1CCC2 (configuration not stated)	n	57.8	n	n	n
CCCOc1ccc(NC(=O)CC2C(=O)N(c3ccccc3)C(=O)N2CCC(C)C)cc1 (configuration not stated)	n	n	x	n	n
